Results on nine molecules are retold here after PubChem BioAssay (NCI).

Some test systems named below: SR leukemia; RPMI-8226 leukemia; OVCAR-5 ovarian; OVCAR-4 ovarian; SK-OV-3 ovarian; IGROV1 ovarian; OVCAR-3 ovarian; HS 578T breast; NCI/ADR-RES ovarian; T-47D breast; BT-549 breast; MDA-MB-435 melanoma; SW-620 colon; MCF7 breast; HCT-116 colon; HCC-2998 colon; KM12 colon.
What all share (assay): NCI-60 one-dose screen, 48 h (100 = growth as untreated, 0 = no growth, -100 = all killed)
Common to all, as to conditions: 10 µM unless noted

This is part of a sample that, as a whole, favours compounds with a hit. Of some 83,000 tested, about 20% had one in any assay.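 96-well plates, one dose, 48 hours. Percent growth reported; active if below 10.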 Values without a mark were called inactive. The source made the active and inactive calls.

As to `COC(=O)c1cccc(NC2=CC(=O)C(C)=C(C)C2=O)c1`, the growth was 45.5% in the test with SR leukemia; 80.8% with RPMI-8226 leukemia; 109% in the test on OVCAR-5 ovarian; 24.3% in the test on OVCAR-4 ovarian; 105% in the test on SK-OV-3 ovarian; 89.5% in the test with IGROV1 ovarian. Also, the growth was 8.14% (active) in the test on OVCAR-3 ovarian; 116% with HS 578T breast; 87.2% in the test with NCI/ADR-RES ovarian; 64.4% with T-47D breast; 101% in the test with BT-549 breast; 101% in the test with MDA-MB-435 melanoma. For the same molecule, the growth is 104% with SW-620 colon; 71.3% in the test on MCF7 breast; 66.7% in the test with HCT-116 colon; 110% in the test with HCC-2998 colon; 97.1% with KM12 colon.
For the molecule `O=C(/C=C/c1ccc(Cl)c(Cl)c1)Nc1ncc(Cc2ccc(Cl)c(Cl)c2)s1`, the growth in the test with SR leukemia is 38%; with RPMI-8226 leukemia it was 81.2%; with OVCAR-5 ovarian, 59.6%; with OVCAR-4 ovarian, 34%; with SK-OV-3 ovarian, 77.1%; in the test with IGROV1 ovarian, 60.6%. Further, the growth in the test with HS 578T breast was 76.4%; in the test with NCI/ADR-RES ovarian, 52.8%; in the test on T-47D breast, 24.6%; in the test with BT-549 breast, 47.4%; with MDA-MB-435 melanoma, 26.9%; in the test on SW-620 colon, 33.3%. In addition, the growth in the test on MCF7 breast is 28.7%; in the test on HCT-116 colon, 26.6%; in the test on HCC-2998 colon, 41.2%; in the test with KM12 colon it was 13.3%.
`COc1ccc(-c2nc(C#N)c(N3CCC(S(=O)(=O)N4CCOCC4)CC3)o2)cc1`: the growth with SR leukemia is 83.8%; with RPMI-8226 leukemia, 101%; in the test with OVCAR-5 ovarian it was 97.1%; with OVCAR-4 ovarian, 97.8%; in the test with SK-OV-3 ovarian, 107%; in the test with IGROV1 ovarian, 93%. Besides, the growth with HS 578T breast is 102%; in the test on NCI/ADR-RES ovarian, 97.2%; with T-47D breast, 96.9%; in the test on BT-549 breast, 108%; in the test with MDA-MB-435 melanoma, 99.3%; in the test on SW-620 colon, 95.7%. Also, the growth in the test on MCF7 breast is 90.7%; with HCT-116 colon it was 110%; in the test on HCC-2998 colon, 107%; in the test on KM12 colon, 97.1%.
Regarding `COc1ccc2[nH]cc(-c3nc(N)nnc3-c3cn(C)c4ccc(Br)cc34)c2c1`, the growth was 9.35% (active) in the test with SR leukemia; 6.31% (active) in the test with RPMI-8226 leukemia; 56.5% in the test on OVCAR-5 ovarian; 63.6% with OVCAR-4 ovarian; 44% with SK-OV-3 ovarian; 38.9% in the test with IGROV1 ovarian. Moreover, the growth in the test on OVCAR-3 ovarian was -8.84% (active); in the test with HS 578T breast, 16.9%; in the test on NCI/ADR-RES ovarian, 64.3%; in the test on T-47D breast, 29.3%; with BT-549 breast it was 39.6%; in the test with MDA-MB-435 melanoma, -8.23% (active). The growth was 20.9% with SW-620 colon; 12.2% with MCF7 breast; 18.1% in the test on HCT-116 colon; 58.9% with HCC-2998 colon; 23.7% in the test with KM12 colon.
With `COc1cc2cc(Oc3ccc(NC(=O)Nc4ccc(F)c(C(F)(F)F)c4)cc3)c(C)nc2cc1OCCN(C)C`, the growth is 1.94% (active) in the test on SR leukemia; 80.2% with RPMI-8226 leukemia; 137% in the test with OVCAR-5 ovarian; 112% in the test on OVCAR-4 ovarian; 116% in the test with SK-OV-3 ovarian; 101% in the test with IGROV1 ovarian. Moreover, the growth in the test on HS 578T breast is 108%; in the test on NCI/ADR-RES ovarian it was 41.2%; with T-47D breast it was 91.4%; in the test on BT-549 breast, 99%; in the test with MDA-MB-435 melanoma, 98.2%; with SW-620 colon, 53.7%. Moreover, the growth was -89.6% (active) in the test with MCF7 breast, 107% with HCT-116 colon, 104% in the test with HCC-2998 colon and 102% in the test with KM12 colon.
In the case of `COc1ccc(OC)c(CCn2cncc2-c2c[nH]c3ccc(Cl)cc23)c1`, the growth was 16.3% in the test with SR leukemia; 33.9% with RPMI-8226 leukemia; 16.2% with OVCAR-4 ovarian; 43.1% in the test on SK-OV-3 ovarian; 58.8% in the test on IGROV1 ovarian; 40% with OVCAR-3 ovarian. The growth in the test with HS 578T breast is 57.1%; with T-47D breast, 20.1%; with MDA-MB-435 melanoma it was 12.8%; in the test with SW-620 colon it was 43.4%; in the test with MCF7 breast, 21.6%; in the test with HCT-116 colon it was 34.5%. The growth with HCC-2998 colon was 72.4%; with KM12 colon it was 40.6%.
For `O=C(Nc1ccc(Cl)c(C(F)(F)F)c1)Nc1ccc2c(ccn2C(=O)c2cccc(F)c2)c1`, the growth is 27.5% in the test on SR leukemia; -6.63% (active) with RPMI-8226 leukemia; 67.3% in the test with OVCAR-5 ovarian; 7.18% (active) with OVCAR-4 ovarian; 99.1% in the test on SK-OV-3 ovarian; 25% in the test with IGROV1 ovarian. Further, the growth in the test with OVCAR-3 ovarian is 9.54% (active); with HS 578T breast, 52.4%; with NCI/ADR-RES ovarian, 30.8%; in the test with BT-549 breast, 53.3%; with MDA-MB-435 melanoma, 34.6%; in the test on SW-620 colon, 40.9%. Also, the growth in the test on MCF7 breast is 12.9%; in the test with HCT-116 colon, 20%; with HCC-2998 colon, 44.1%; in the test on KM12 colon it was 11%.
With `O=C(CCCCCCN1CC(=O)N2[C@@H](c3ccc(Cl)s3)c3[nH]c4ccccc4c3C[C@H]2C1=O)NO`, the growth in the test with SR leukemia was 14.7%; in the test on RPMI-8226 leukemia it was 17%; in the test on OVCAR-5 ovarian, 39.3%; with OVCAR-4 ovarian, 64.6%; in the test with SK-OV-3 ovarian, 78.7%; in the test with IGROV1 ovarian, -20.6% (active). Besides, the growth in the test on HS 578T breast is 65.5%; with NCI/ADR-RES ovarian, 98.5%; with T-47D breast, 27.5%; in the test with BT-549 breast, 85.7%; in the test with MDA-MB-435 melanoma, 23.9%; in the test with SW-620 colon it was 33.2%. For the same molecule, the growth in the test with MCF7 breast is 14.7%; with HCT-116 colon it was 13%; in the test on HCC-2998 colon it was 37.6%; with KM12 colon, 71.9%.
Consider `CCOC(=O)c1ccccc1NC1=C(Cl)C(=O)c2nc(C)ccc2C1=O`, for which the growth is 102% with SR leukemia; 99.3% in the test on RPMI-8226 leukemia; 83.6% in the test on OVCAR-4 ovarian; 108% in the test with SK-OV-3 ovarian; 91.4% in the test with IGROV1 ovarian; 90.6% in the test with OVCAR-3 ovarian. Further, the growth in the test with HS 578T breast was 99%; with NCI/ADR-RES ovarian it was 93.9%; in the test with T-47D breast it was 92.8%; in the test with BT-549 breast, 114%; with MDA-MB-435 melanoma it was 111%; with SW-620 colon, 94.8%. In addition, the growth in the test with MCF7 breast is 87.5%; with HCT-116 colon, 99.1%; with HCC-2998 colon, 97.2%; in the test on KM12 colon, 105%.
